Measurements taken from PubChem BioAssay AID493000 (Johns Hopkins Ion Channel Center, 2010).
In all, about 1,900 compounds went through this assay and about 390 (21%) were called active. How the calls were made is not given here. The list is a sample of the results.

Test: carbachol calcium response in non-induced M3R cells, confirmation, counter-screen for RGS4 inhibitor project, cell-based, HEK293 M3R (AID 493000);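 further: RGS4 induction absent so cells express M3R without RGS4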;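 on activity (percent): higher means more calcium signal and flags a non-specific hit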
Details: carbachol calcium Fluo-4, at 10 µM, submaximal (EC20) carbachol stimulus; stronger effect = higher value, buffer wells 0%, carbachol control wells 100%

Row | SMILES | activity (percent)
1 | Oc1ccc(/C=N/Nc2ccc(C(F)(F)F)cn2)cc1O | 34.5% (active)
2 | COCCCNC(=S)N(CCN(C)C)Cc1cc2cc3c(cc2[nH]c1=O)OCCO3 | inactive
3 | COC(=O)C1CCN(C(=O)c2cc(=O)[nH]c3ccccc23)CC1 | inactive
4 | Cc1nn2c(=O)cc(COC(=O)c3ccc(NC(=O)C(C)(C)C)cc3)nc2s1 | inactive
5 | COc1ccccc1C1C(C#N)=C(N)Oc2c1c(-c1ccccc1)nn2-c1ccccc1 (configuration not stated) | 34.5% (active)
6 | c1ccc(C[C@H]2CNCCN2CCC23CC4CC(CC(C4)C2)C3)cc1 | inactive
7 | O=C(Nc1ccc(Cl)cc1)OCc1cc(-c2ccccc2)on1 | inactive
8 | O=C(/C=C/Sc1ncn[nH]1)c1ccc(Cl)cc1 | 32.5% (active)
9 | Cc1cc(-c2n[nH]c(=S)n2/N=C/C(Br)=C/c2ccccc2)n[nH]1 | inactive
10 | CCOC(=O)[C@@H]1[C@H]2COc3ccc(Br)cc3[C@H]2N2C(=O)N(c3ccc(Cl)cc3)C(=O)[C@@]12C | inactive
11 | COc1cc(/C=C2/C(=O)NN(c3cccc(Cl)c3)C2=O)cc(Br)c1O | 28.5% (active)
12 | COC(=O)Cn1cc(/C=C/[N+](=O)[O-])c2ccccc21 | 38% (active)
13 | COc1ccc(/C=C/C(=O)c2ccc(OC)cc2O)cc1 | inactive
14 | CCn1c(O)c(N=NC2=NC(=O)CS2)c2cc(C)ccc21 | inactive
15 | COc1ccc(-c2csc(Nc3ccc(O)cc3)n2)cc1 | inactive
16 | O=C1c2ccccc2NC(c2ccc(-c3cccc(Cl)c3)o2)N1O (configuration not stated) | inactive
17 | COc1ccc2c(c1OC)C(=O)OC2Nc1nc(-c2ccccc2)cs1 (configuration not stated) | inactive
18 | COc1ccc(OC)c(S(=O)(=O)N2CCCC(C(=O)N3CCC(C(N)=O)CC3)C2)c1 (configuration not stated) | inactive
19 | C=CCOc1ccc(/C=C2/C(=O)ON=C2C)cc1OCC | 32.5% (active)
20 | CC(=O)Nc1ccc(S(=O)(=O)Nc2nc(-c3ccc(C(C)(C)C)cc3)cs2)cc1 | 51% (active)
21 | C#CCOc1ccc(/C=C2/C(=O)ON=C2C)cc1OCC | inactive
22 | Cn1c(-c2ccco2)nc2cc3ccccc3cc21 | inactive

Row | SMILES | activity (percent)
23 | Cc1ccc(Nc2nc(N)nc(CN3CCN(Cc4ccccc4)CC3)n2)cc1Cl | inactive
24 | COc1cc(/C=C2/C(=O)ON=C2C)ccc1OCc1ccccc1F | inactive
25 | Nc1cccc(-c2cc(-c3ccccc3)nc(-c3cccc(N)c3)n2)c1 | inactive
26 | C1=C(N2CCOCC2)/C(=C/c2nc3ccccc3[nH]2)CC1 | inactive
27 | O=S(=O)(Nc1nccs1)c1ccc2c(c1)OCCO2 | inactive
28 | CCc1nnc(NS(=O)(=O)c2ccc(N=Cc3c(C)[nH]n(-c4ccc(C)cc4)c3=O)cc2)s1 | inactive
29 | O=C(NCCCc1ccccc1)C1CCC(CNc2c(N3CCCCC3)c(=O)c2=O)CC1 (configuration not stated) | inactive
30 | Nc1ccccc1SC(C[N+](=O)[O-])c1ccccc1 (configuration not stated) | inactive
31 | Brc1ccc(-c2csc(N/N=C/c3cccnc3)n2)cc1 | inactive
32 | Cc1ccc(S/C(=N\S(=O)(=O)c2ccc(Cl)cc2)c2ccccc2)cc1 | inactive
33 | Cc1cc(C)nc(S/C=C/C(=O)c2ccccc2)n1 | inactive
34 | Cc1ccsc1/C=N/n1c(=S)[nH]nc(C)c1=O | inactive
35 | COc1ccc(S(=O)(=O)Nc2ccc(O)c(Sc3nc4ccccc4s3)c2)cc1 | inactive
36 | CC(C)c1nc(SCC(=O)Nc2cccc(C(=O)O)c2)c2c3c(sc2n1)CCCC3 | 41.5% (active)
37 | O=C(O)c1ccc2c(c1)C(=O)N(c1ccc(/C=C/C(=O)c3ccccc3)cc1)C2=O | 32% (active)
38 | O=[N+]([O-])c1c(NCCO)cc(Sc2nc3ccccc3s2)c2nonc12 | inactive
39 | CCOc1ccc(/C=N/NC(=O)CSc2ccccn2)cc1O | inactive
40 | Cc1ccc(C)c(Cn2nnc3c(=O)[nH]c(C(=O)Nc4ccc(F)cc4)nc32)c1 | 45.5% (active)
41 | O=C(Nc1ccccc1)OCc1cc(-c2ccc(Cl)cc2)on1 | inactive
42 | C#CCOc1ccc(/C=C2/C(=O)NN(c3ccccc3)C2=O)cc1OC | inactive
43 | O=C(CCN1CCc2ccccc2C(O)(c2ccccc2)C1)c1ccc2c(c1)OCCO2 (configuration not stated) | 34.5% (active)
44 | C=C(C)C(=O)O[C@H]1C/C(C)=C\C(=O)/C=C(\C)[C@H](O)[C@@H]2OC(=O)C(=C)[C@@H]21 | inactive

Row | SMILES | activity (percent)
45 | O=C1Nc2ccc(Br)cc2/C1=N/N=C/C1=C(N2CCOCC2)C(=C\c2ccccc2)/CC1 | 31.5% (active)
46 | CCc1ccc2oc(-c3ccc(N)cc3)nc2c1 | 37.5% (active)
47 | CCCCC1S/C(=N/N=C/c2cccs2)NC1=O (configuration not stated) | inactive
48 | O=C(COC(=O)c1cccc(Br)c1)Nc1cccc2c1C(=O)c1ccccc1C2=O | inactive
49 | COc1ccc(/C(O)=C2/C(=O)C(=O)N(c3nc(C)c(C)s3)C2c2ccco2)cc1 (configuration not stated) | inactive
50 | CCc1ccc(C2C(C#N)=C(N)N(N3CCOCC3)C3=C2C(=O)CC(C)(C)C3)s1 (configuration not stated) | inactive
51 | O=C(NCc1ccccc1)c1ccc(S(=O)(=O)Nc2cccc(C(F)(F)F)c2)cc1 | inactive
52 | Cc1noc(NS(=O)(=O)c2ccc(N/C=C/C(=O)c3ccccc3)cc2)c1C | inactive
53 | Cc1nc(Nc2ccc(S(=O)(=O)N3CCCC3)cc2)c2nnn(Cc3ccccc3)c2n1 | inactive
54 | Cc1ccc(Nc2nc(N)nc(CSc3nnc(C)s3)n2)cc1 | inactive
55 | COc1ccc(NCc2nnc(SCc3ccccc3)n2-c2ccc(OC)cc2)cc1 | inactive
56 | CCOc1ccc(NC(=O)C/C(C)=N/NC(=O)Cc2cccs2)cc1 | inactive
57 | Cc1ccc(NC(=O)c2c(NC(=O)CCC(=O)O)sc3c2CCCCC3)cc1 | inactive
58 | C=CCSc1nc2c(c(=O)[nH]1)C(C(C)C)C(C#N)=C(N)O2 (configuration not stated) | 49.5% (active)
59 | Cc1ccc(/C=C2\CCn3c2nc2cc(C(=O)O)ccc2c3=O)c(C)c1 | 33% (active)
60 | O=C(/C=C/c1ccc(Cl)c([N+](=O)[O-])c1)c1cccnc1 | 43.5% (active)
61 | COc1cc2c(cc1O)C(SC)=NC(C)(C)C2 | inactive
62 | O=[N+]([O-])/C=C/c1ccc2c(ccn2Cc2ccccc2)c1 | inactive
63 | COc1cc(Br)cc(/C=N/c2ncn[nH]2)c1O | inactive
64 | Cc1ccc(-c2c3c(=O)n(C)c(=O)n(C)c3cn2-n2cnnc2)cc1 | inactive
65 | Oc1ccc(-c2[nH]ncc2-c2nc3ccccc3s2)c(O)c1 | inactive
66 | Cc1ccc(Sc2cc(N3CCOCC3)nc(-c3ccccc3)n2)cc1 | 55.5% (active)

Row | SMILES | activity (percent)
67 | O=C(/C=C/c1ccc(Cl)c([N+](=O)[O-])c1)c1ccc(O)cc1 | 43.5% (active)
68 | Cc1nc(-c2ccccc2)sc1C(=O)/C=C/c1ccccc1 | inactive
69 | CCOC(=O)C1=NN(c2ccc(Cl)cc2)/C(=C/C2=NCCc3cc(OC)c(OC)cc32)S1 | inactive
70 | COc1cc(/C=C2/SC(=S)N(Cc3ccccc3)C2=O)cc(OC)c1O | inactive
71 | CCC(c1nnnn1Cc1ccco1)N(Cc1cc2cc(OC)ccc2[nH]c1=O)C1CCCCC1 (configuration not stated) | inactive
72 | CCOC(=O)C1CCN(C(c2cc3cc(C)cc(C)c3[nH]c2=O)c2nnnn2C2CCCCC2)CC1 (configuration not stated) | inactive
73 | Cc1nn(C(C)C(=O)N2CCOCC2)c(=O)c2nn(-c3ccccc3)c(C)c12 (configuration not stated) | inactive
74 | CNc1nc(Nc2ccc(C)c(Cl)c2)nc(N)c1[N+](=O)[O-] | inactive
75 | COc1ccc(C(C[N+](=O)[O-])n2nc(C)cc2C)cc1 (configuration not stated) | inactive
76 | CS(=O)(=O)N(CC(O)Cn1c2ccccc2c2ccccc21)c1cccc2ccccc12 (configuration not stated) | inactive
77 | O=C(O)C(c1ccccc1)N1C(=O)/C(=C\c2ccc(-c3cccc(Cl)c3)o2)SC1=S (configuration not stated) | inactive
78 | CC(C)Cc1nc(Nc2ccc(S(=O)(=O)N3CCCC3)cc2)c2nnn(Cc3ccccc3)c2n1 | inactive
79 | Cc1c(NC(=O)c2coc(=O)c(Br)c2)c(=O)n(-c2ccccc2)n1C | inactive
80 | S=c1[nH]nc(-c2cccnc2)n1/N=C/C(Cl)=C\c1ccccc1 | inactive
81 | O=C(N/N=C/c1ccccc1O)/C(=C/c1ccccc1)CCO | inactive
82 | CNCC(O)c1ccc(O)c(O)c1 (configuration not stated) | inactive
83 | CCCCOC(=O)CNc1nnc(SCC(=O)OCC)[nH]c1=O | inactive
84 | O=C1NC(c2ccc(-c3ccccc3[N+](=O)[O-])o2)C(C(=O)c2ccc(Cl)cc2)C(O)(C(F)(F)F)N1 (configuration not stated) | 38.5% (active)
85 | O=C(O)c1ccc2c(=O)n3c(nc2c1)/C(=C/c1ccc(Cl)c([N+](=O)[O-])c1)CC3 | inactive
86 | Cc1ccc(SC(CC(=O)c2ccc(C(C)(C)C)cc2)C(=O)O)cc1 (configuration not stated) | inactive
87 | C[C@H](NC(=O)c1nc[nH]c1C(=O)NCC(=O)OC(C)(C)C)c1ccccc1 | inactive
